In the library only some 3.1% were active in any assay of this set; here they are far more common.
ARNT TACC3 PPI: disruptors of ARNT/TACC3 protein interaction, primary screen, biochemical, AlphaScreen, single concentration | Transforming acidic coiled-coil-containing protein 3 (Homo sapiens), Q9Y6A5 | AlphaScreen His-ARNT PAS-B/GST-TACC3 binding, luminescence; TACC3 fragment carries E629A point mutation | inhibition, % at 9.99 µM | 390,000 tested, 0.66% active;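 active = mean inhibition of replicates at least 50% and at least half of replicates each reaching 50%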;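 note: 0% = complete ARNT plus TACC3 wells and 100% = ARNT alone without TACC3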
HIF activator: HIF pathway transcriptional activators, primary screen, cell-based, U2OS HRE-luciferase, luminescence; U2OS HRE-luciferase reporter; normalized: DMSO 0%, desferrioxamine 100%; activation, % at 7.5 µM (by protocol); 300,000 tested, 0.32% active; AID 1910, 2009;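 active = mean activation of at least 10% of the iron chelator positive control signal, with at least half of replicates also reaching 10%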
HSF1 activator: HSF-1 activators, primary screen, NIH3T3-HGL cells, MG132 stress, luminescence, single point. 300,000 tested, 1.7% active. activation, % at 9 µM. NIH3T3-HGL HSF-1 luciferase reporter, 8 h; 100% = twice DMSO control signal;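 active = mean replicate activation of at least 50% with a set share of replicates each reaching 50%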;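 note: 0% = median of the neutral control wells and 100% = twice that signal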
HSP90 refold inh: HSP90 inhibitors, primary screen, cell lysate, luminescence; inhibition, % at 5.6 µM; Rabbit reticulocyte lysate, luciferase refolding luminescence, 3 h; Heat shock protein HSP 90 (rabbit reticulocyte lysate; luciferase refolding); 290,000 tested, 0.91% active;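 active = inhibition above the screen-wide mean plus 3 SD, computed separately per campaign, cut at about 16% in these data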;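 note: 0% = DMSO wells and 100% = 60 µM geldanamycin wells; inhibitors lower the luminescence because luciferase stays unfolded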
HSF1 inhib: HSF1 inhibitors in luciferase reporter cells, primary screen, cell-based, NIH3T3, luminescence | NIH3T3-HGL HSE-luciferase, MG132-induced, luminescence 8 h; active compounds read low | activity change, negative = inhibition, % at 7.5 µM (by protocol) | 300,000 tested, 0.77% active | AID 2098, 2009;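 active = more than half of replicate wells show activity change below -50%, luminescence cut by over half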;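 note: luciferase reports HSF-1 transcriptional activity via heat shock element; 0% = median of DMSO wells and -100% = zero luminescence signal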
Starred values were filed as active, the others as inactive; ? = inconclusive; nt = not tested or not shown; + = active, no number.

SMILES	ARNT TACC3 PPI	HIF activator	HSF1 activator	HSP90 refold inh	HSF1 inhib
CCc1cc2c(SCC(=O)c3ccc(C)cc3)ncnc2s1	nt	0.1	-3.3	-0.2	-3.1
COc1ccc(N=C2C(=O)N3CCCc4cccc2c43)cc1	0.4	391.6*	-40.5	3.4	-27.0
O=C(Nc1ccc2ccccc2c1)c1cccc(F)c1	-16.0	4.6	79.0*	-0.6	39.2
C[C@H](CO)N1C[C@H](C)[C@H](CN(C)S(=O)(=O)c2cccs2)Oc2c(NC(=O)c3ccncc3)cccc2C1=O	+	nt	nt	nt	nt
Cc1[nH]n(-c2ccccc2)c(=O)c1C=NCc1ccncc1	19.6*	-0.3	0.9	-2.6	0.9
O=C(COC(=O)c1ccccc1C(=O)c1ccccc1)NCCc1ccccc1	-4.4	0.1	55.4*	0.6	16.9
O=C(Nc1ccccc1NC(=O)c1csnn1)c1csnn1	1.5	-0.3	-59.1	-1.5	-45.7
C[C@H](CO)N1C[C@H](C)[C@H](CN(C)CC2CCCCC2)Oc2ccc(NC(=O)Nc3cccc4ccccc34)cc2CC1=O	9.9	nt	nt	nt	nt
COc1cc(-c2nc3cnccn3c2Nc2ccccc2)ccc1O	-1.8	-0.3	56.1*	1.9	23.5
NC(=O)c1c(NC(=O)c2ccc([N+](=O)[O-])o2)sc2c1CCCC2	nt	3.5	116.5*	2.2	63.9
CCCNC(=O)C[C@H]1C[C@@H]2c3cc(N(C)C)ccc3O[C@@H]2[C@H](CO)O1	8.5	nt	nt	nt	nt
CCOc1cc(/C=N/NC(=O)c2cccnc2)ccc1OCc1ccc(C(=O)OC)o1	4.4	13.6*	1.9	-2.2	-10.0
CCCOCc1ccc(O)c2ncccc12	36.1	2.5	-48.5	0.4	-42.5
CCC(CC)c1nnc(NC(=O)c2ccc3ccccc3n2)s1	0.4	3.3	52.9*	0.7	14.4
Cc1ccc(SCc2cn3c(C)csc3n2)cc1	4.0	nt	91.2*	12.4	56.6
CC(=O)Nc1cccc(-c2nc3ccccc3[nH]2)c1	1.4	1.2	25.5	-4.8	6.4
CC(=O)N1CCC2(CC1)C/C(=N\NC(=S)Nc1ccccc1C)c1cc(O)ccc1O2	6.2	0.0	-3.0	1.4	-12.4
COc1cccc(C(=O)CSc2nccn2C)c1	-4.0	3.9	39.5	2.1	27.0
Cc1ccc(-n2[nH]c(C)c(/C=N/NC(=O)c3ccc(O)cc3O)c2=O)cc1	62.1*	5.0	17.9	-11.4	9.0
C[C@@H]1CN([C@@H](C)CO)C(=O)Cc2cc(NC(=O)Cn3cnnn3)ccc2O[C@@H]1CN(C)Cc1ccc2c(c1)OCO2	-18.5	nt	nt	nt	nt
CN(C)CCCCCCNC(=O)[C@@H]1C[C@@H]2C(=O)N3CCC[C@H]3C(=O)N2[C@@H]1c1ccc(O)cc1	-19.2	nt	nt	nt	nt
CCOc1ccccc1C(=O)N/N=C/c1cccc2cccnc12	72.1*	0.7	20.1	2.2	2.3
CC(=NNC(=S)Nc1cccc(C)c1)c1ccccn1	-4.3	nt	nt	nt	nt
COc1ccccc1NC(=O)c1ccc([N+](=O)[O-])o1	nt	1.9	-88.3	nt	-85.6*
O=C(Nc1ccc(F)cc1)c1ccccc1NC(=O)C1CCCCC1C(=O)O (configuration not stated)	-7.6	nt	nt	nt	nt
SMILES	ARNT TACC3 PPI	HIF activator	HSF1 activator	HSP90 refold inh	HSF1 inhib
Cc1noc(C)c1COc1ccc(C(=O)OCC(=O)Nc2c(C)n(C)n(-c3ccccc3)c2=O)cc1	1.8	-0.2	-62.5	-1.9	-55.7*
C[C@H](CO)N1C[C@H](C)[C@H](CN(C)C(=O)Nc2ccccc2F)Oc2cc(-c3ccc(C(=O)N(C)C)cc3)ccc2S1(=O)=O	37.3	nt	nt	nt	nt
C[C@@H]1CN([C@@H](C)CO)C(=O)c2cccc(NC(=O)c3ccncc3)c2O[C@H]1CN(C)Cc1ccc(Cl)c(Cl)c1	-4.8	nt	nt	nt	nt
CC(OC(=O)CN1C(=O)c2ccccc2C1=O)C(=O)NC1CCCCC1C (configuration not stated)	4.7	0.5	-80.4	nt	-74.9*
COc1nccc(C(F)(F)F)c1C(=O)NC(=O)Nc1ccccc1	-4.0	139.6*	19.2	1.3	10.2
CCNC(=O)C[C@@H]1CC[C@@H]2[C@@H](COc3ccc(NC(=O)c4cccs4)cc3C(=O)N2C)O1	-2.3	nt	nt	nt	nt
Cc1ccc(S(=O)(=O)Nc2cc(Cl)c(O)c3ncccc23)cc1	47.8*	0.0	-4.0	5.3	-1.5
CN(C)c1ccc(NC(=O)C2C3C=CC(C3)C2C(=O)O)cc1 (configuration not stated)	37.9	-28.7	-1.4	15.2	-9.3
Cc1cc(C)nc(NC(=O)c2c(F)c(F)c(F)c(C(=O)Nc3cc(C)cc(C)n3)c2F)c1	nt	0.3	61.6*	nt	18.5
O=C(Nc1ccccc1)C(=O)Nc1cccnc1	1.7	-0.2	48.8	16.3*	16.7
Oc1ccc(CN2CCCCC2)c2cccnc12	79.7*	1.2	-55.9	1.6	?
CC(C)N(C(=O)COC(=O)c1ccccc1C(=O)c1ccc(Cl)c([N+](=O)[O-])c1)C(C)C	1.7	-7.5	90.7*	1.2	73.8
Cc1ccccc1Oc1nc2c(C)cccn2c(=O)c1/C=C(\C#N)C(=O)Nc1c(C)n(C)n(-c2ccccc2)c1=O	-2.0	0.7	136.6*	0.0	104.8
CCc1ccc(NC(=O)c2sccc2-n2cccc2)cc1	-7.7	1.0	53.2*	1.9	15.4
O=C(NC(=S)Nc1cc(C(F)(F)F)ccc1Cl)c1ccccc1	2.9	1.3	20.2	-4.0	2.8
O=C(COC(=O)Cn1nnc(-c2ccccc2)n1)Nc1ccccc1Br	-2.9	nt	nt	nt	nt
COc1ccc(S(=O)(=O)Nc2ccc3c(c2)C(=O)N([C@H](C)CO)C[C@@H](C)[C@H](CN(C)C(=O)CCC(F)(F)F)OCCCC[C@@H](C)O3)cc1	8.5	nt	nt	nt	nt
COc1cccc(C#Cc2cnc3c(c2)C(=O)N([C@@H](C)CO)C[C@H](C)[C@H](CN(C)C(C)=O)O3)c1	20.7	nt	nt	nt	nt
CCOC(=O)c1c(NC(=O)OC)sc(C(=O)N(CC)CC)c1C	4.2	-0.3	-78.2	3.9	-71.9*
COC(=O)C1=C(C)OC(N)=C(C#N)C1c1ccccc1 (configuration not stated)	-5.0	0.5	-2.3	2.6	-6.0

Source: PubChem BioAssay (several laboratories)
